Here are results for 40 molecules from PubChem BioAssay (NCI).

The panel holds about 83,000 compounds, 20% with a hit somewhere; the sample as a whole holds those more often.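 Note: values are percent growth. 100 is the growth of untreated cells, values between 100 and 0 indicate rising inhibition; between -100 and 0 indicates cell death.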 Values without a mark were called inactive. Calls of active or inactive are those of the source.

This experiment deals with HCT-116 colon. As to the kind of experiment: NCI-60 one-dose screen, 48 h (100 = growth as untreated, 0 = no growth, -100 = all killed). The conditions noted are these: 10 µM. The method, then: Growth inhibition of the HCT-116 human tumor cell line is measured as a screen for anti-cancer activity. Cells are grown in 96 well plates and exposed to the test compound for 48 hours. Compounds are tested at a single concentration, which is 10^-5 M for most compounds. The reported endpoint is percent growth (GI% or GIPRCNT), where numbers from 0 - 100% represent growth inhibition, and numbers from -100% - 0 represent cell death. For example, a value of 40 represents 60% growth inhibition. A value of 0 means no net growth occurred over the course of the experiment. A value of -40 indicates 40% of cells at the beginning of the experiment died by the end of the experiment. A value of -100 means all cells are dead at the end of the experiment.
NCI-60 Human Tumor Cell Lines Screen was performed using the standard one-dose NCI protocol, which is described in more detail at https://dtp.cancer.gov/discovery_development/nci-60/default.htm.
Compounds with GIPRCNT values below 10 were considered active. Activity score was based on GIPRCNT using the following formula: […]
Score is 0 for GIPRCNT values of 100 or above, 50 for GIPRCNT values of 0, and 100 for GIPRCNT values of -100.
As for `COc1ccc(C2c3sc4ccc(C)cc4c3Oc3nc(N)nc(N)c32)cc1` (stereo not given), the growth was 86.9%. As to `COc1cc(C2CC(c3ccc(Oc4ccc(Cl)cc4)cc3)=NN2c2nc(-c3ccc(Cl)cc3)c(C#N)c(N3CCOCC3)n2)cc(OC)c1OC` (stereo not given), the growth is 106%. Regarding `C#CCOc1cc(N(CC)CC)ccc1C(C(=O)NC(C)(C)C)N(C(=O)C1CCc2cc(F)ccc2O1)c1ccc(F)cc1F` (stereo not given), the growth is 24.7%. Under `COc1ccc(OC)c(-n2cc(C#N)c(N)c2C(=O)c2ccc(Cl)cc2Cl)c1` stands 29.4%.

In the case of `Cn1cc(-c2nnc(N)nc2-c2c[nH]c3ccc(F)cc23)c2cc(Br)cnc21`, the growth is 59.2%. With `CCOc1ccc(/C=N/NC(=O)Cn2nc(Cc3ccc(OC)cc3)c3onc(C)c3c2=O)cc1`, the growth was -23.3% (active). On to `COc1cc2oc(-c3cccc(C(=O)Nc4ccc(Cl)cc4)c3)cc(=O)c2c(OCCNC(=O)[C@@H](N)CO)c1OC`, for which the growth was 23.6%. Consider `Cc1ccc(COc2ccc(NC(=O)Nc3ccc(Cl)c(C(F)(F)F)c3)cc2)cc1`, for which the growth is 69.7%. Consider `O=C(Nc1ccc(OCc2ccc(Cl)cc2)cc1)Nc1ccc(Cl)c(C(F)(F)F)c1`, for which the growth is 3.96% (active). Under `O=C(CSc1nc2ccccc2c(=O)n1-c1ccc(Cl)cc1)Nc1ccc(-c2nc3ccc([N+](=O)[O-])cc3[nH]2)cc1` stands 19.1%; under `COc1cc(Nc2nc(O)c(/C=C3\C=Nc4ccccc43)s2)cc(OC)c1OC`, -59.2% (active). For `COc1ccc(-n2c(SCC(=O)NNS(=O)(=O)c3ccccc3)nc3ccc(Cl)cc3c2=O)cc1` the value was 95.6%; for `O=[N+]([O-])c1cccc(-c2nnc3c(/C=C/c4ccccc4O)nc4ccccc4n23)c1`, 56.4%; for `COc1cccc(C(=O)CSc2nc(-c3ccc(OCc4ccccc4)c(OC)c3)c(C#N)c(=O)[nH]2)c1`, 99.6%. Under `CC1(C)CC[C@]2(C(=O)O)CC[C@]3(C)C(=CCC4[C@@]5(C)C[C@@H](O)[C@@H]6OC(c7cccc(F)c7)OC[C@@]6(C)C5CC[C@]43C)C2C1` (stereo not given in full) stands 9.3% (active); under `Cc1ccc2c(c1)C(=O)/C(=C/c1c[nH]c3ccccc13)S2`, 14.2%. Take `COc1ccc(Cc2nn(CC(=O)N/N=C/c3ccc([N+](=O)[O-])cc3)c(=O)c3c(C)noc23)cc1`: the growth is 27%. For `COc1cc2oc(-c3cccc(C(=O)Nc4ccc(Cl)cc4)c3)cc(=O)c2c(OCCN)c1OC`, the growth was -90.3% (active). Turning to `C#C[C@]1(O)CC[C@H]2[C@@H]3CC=C4c5sc(Nc6cc(C)cc(C)n6)nc5CC[C@]4(C)[C@H]3CC[C@@]21C`, the growth was -56.1% (active). Under `COc1ccc(C2c3sc4ccc(C)cc4c3Oc3nc[nH]c(=O)c32)cc1` (stereo not given) stands 90.2%. For `COc1ccc(C(=O)COc2ccc(NC(=O)Nc3ccccc3)cc2)cc1` the value was 91%; for `Fc1ccc(-c2csc(Nc3cccc(Nc4nc(-c5ccc(F)cc5)cs4)c3)n2)cc1`, 57.7%; for `Cc1ccc2c(c1)C(=O)/C(=C/c1ccc([N+](=O)[O-])cc1)S2`, 14.3%.

As to `Cn1cc(-c2nnc(N)nc2-c2c[nH]c3ccccc23)c2cc(Br)cnc21`, the growth is 22.8%.

On to `O=C(CSc1nc2ccccc2c(=O)n1-c1ccc(Cl)cc1)Nc1ccc(-c2nc3ccccc3[nH]2)cc1`, for which the growth is -84.3% (active). For `CC1(C)CC(=O)C2=C(C1)N(Cc1ccc(C(=O)O)cc1)C1=C(C(=O)CC(C)(C)C1)C2c1ccc(Cl)cc1` the value was 106%; for `Cc1ccc2sc3c(c2c1)Oc1nc[nH]c(=O)c1C3c1cccc(F)c1` (stereo not given), 89.3%. Regarding `COc1ccc(NCc2cn(-c3ccc(C(=O)O)cc3)nc2-c2ccc(F)cc2)cc1C(F)(F)F`, the growth is 39.5%. For `O=C(Nc1ccc(OCC(=O)c2ccc(Cl)cc2)cc1)Nc1ccc(Cl)c(C(F)(F)F)c1` the value was 50.8%; for `Nc1nnc(-c2c[nH]c3ncc(Br)cc23)c(-c2c[nH]c3ccc(Br)cc23)n1`, 22.1%.

Turning to `O=C(c1ccc(F)cc1)C(c1c[nH]c2ccccc12)c1c[nH]c2ccccc12`, the growth is 7.24% (active). Take `O=C(CC(=O)Nc1ccc(Oc2ncnc3scc(Nc4n[nH]c(=S)s4)c23)cc1)Nc1ccc(Cl)cc1`: the growth is 92.5%. `Cc1ccc(-c2nc(C#N)c(S(=O)(=O)N3CCN(S(C)(=O)=O)CC3)o2)cc1`: the growth is -74% (active). In the case of `CC(C)(C)c1cc(/C=C2\S/C(=N/c3ncn[nH]3)NC2=O)cc(C(C)(C)C)c1O`, the growth is 7.92% (active). Consider `Cc1cc(N=C2NC(=O)/C(=C/c3cc(C(C)(C)C)c(O)c(C(C)(C)C)c3)S2)n[nH]1`, for which the growth was 3.45% (active).

`Cn1cc(/C=C(/SS/C(=C/c2cn(C)c3cccc(C(=O)O)c23)C(=O)O)C(=O)O)c2c(C(=O)O)cccc21`: the growth is 118%.

Turning to `O=C(CC(=O)Nc1ccc(Oc2ncnc3scc(Nc4n[nH]c(=S)s4)c23)cc1)Nc1ccc(Br)cc1`, the growth is 107%.

For the molecule `COc1ccc(C(=O)COc2ccc(NC(=O)Nc3ccc(Cl)c(C(F)(F)F)c3)cc2)cc1`, the growth was 25.9%. Regarding `Fc1ccc(/C=C/c2nc3ccccc3n3c(-c4ccc(Cl)cc4)nnc23)cc1`, the growth is 41.8%. `O=C(c1ccccc1)c1ccc2nc(-c3ccccc3Br)[nH]c2c1`: the growth is -38.8% (active).
